# Experiments:
# [1] = target: T1, Aspartate--tRNA(Asp/Asn) ligase (Mycobacterium tuberculosis (strain ATCC 25618 / H37Rv)) (UniProt P9WFW3); experiment: Assay for Asp RNA synthetase-1 from Mycobacterium tuberculosis; type: functional; parameters: scale not given: direction of the effect not stated beside the values; settings: 30 µM; further: in the data most compounds retested in dose-response had high values
# T1 sequence (whole entry): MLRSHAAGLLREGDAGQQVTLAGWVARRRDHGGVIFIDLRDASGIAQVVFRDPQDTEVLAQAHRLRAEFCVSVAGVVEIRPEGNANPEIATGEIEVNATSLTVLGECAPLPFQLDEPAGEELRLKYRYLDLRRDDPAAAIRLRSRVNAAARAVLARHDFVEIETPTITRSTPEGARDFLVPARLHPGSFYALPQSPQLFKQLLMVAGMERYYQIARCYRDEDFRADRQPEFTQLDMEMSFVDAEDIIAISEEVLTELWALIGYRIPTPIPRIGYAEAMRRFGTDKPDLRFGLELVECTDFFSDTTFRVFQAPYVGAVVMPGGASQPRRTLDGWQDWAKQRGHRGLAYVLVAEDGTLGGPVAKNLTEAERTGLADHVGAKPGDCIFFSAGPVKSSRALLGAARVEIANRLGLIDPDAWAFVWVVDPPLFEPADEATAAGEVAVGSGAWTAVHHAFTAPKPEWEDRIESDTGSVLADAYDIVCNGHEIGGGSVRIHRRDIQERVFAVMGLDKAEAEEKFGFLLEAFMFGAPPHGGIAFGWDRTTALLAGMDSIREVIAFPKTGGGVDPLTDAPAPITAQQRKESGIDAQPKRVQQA
# [2] = target: Shiga toxin 2 (Escherichia coli O157:H7) (UniProt P09385+P09386); experiment: E. coli 0.157:H7 Shiga Toxin SOP - stx2 screening assay; type: functional; parameters: scale not given: direction of the effect not stated beside the values; settings: 30 µM
Structure (SMILES),Percent Effect [1] [%],Percent Effect [2] [%]
CC(NC(=O)CSCC#N)c1cccc(NC(=O)c2ccccc2)c1 (stereo unspecified),1.91,6.38
CN(c1ccc(F)c(F)c1)S(=O)(=O)c1cc(C(=O)O)cs1,1.3,20.8
Cc1ccc2c(n1)N(C)CCN(C(=O)C1CC1)C2,9.78,-13.9
CCCc1n[nH]c(C2CN(C(=O)c3ccco3)CCO2)n1 (stereo unspecified),-0.955,8.05
CN(Cc1cccc(F)c1)C(=O)CN1CCOC(Cn2cccn2)C1 (stereo unspecified),-0.139,0.15
CS(=O)(=O)N1CCOCC2(CCN(C(=O)c3cccnc3)CC2)C1,-2.76,-13.1
Fc1cnc(N2CCOC3(CCN(Cc4ccsc4)CC3)C2)nc1,14.1,-18
CC(C)N(C)Cc1cnc2n1CCN(CCc1ccccc1)C2,0.605,-27.2
Cc1nnc(N2C[C@H](C(=O)NCC3CC3)[C@@H]3CCO[C@@H]3C2)s1,-0.219,-6.05
CN(C)C(=O)NC1COC2(CCN(C(=O)Nc3ccccc3)CC2)C1 (stereo unspecified),7.1,-15.4
c1cc2c(cc1C1CCCN1Cc1nnnn1C1CC1)OCCO2 (stereo unspecified),-1.25,3.61
Cc1nc(CN(C)C2CCN(Cc3nc4ccccc4s3)C2)no1 (stereo unspecified),-0.253,0.376
CCN(CC)CCNC(=O)c1ccn(COc2cc(C)cc(C)c2)n1,-3.4,-48.5
Cc1nnc(C(C)NCC2(c3c(F)cccc3F)CCCC2)o1 (stereo unspecified),-1.77,9.79
CC(C)c1nnc2n1CCN(C(=O)c1ccc(OCC(N)=O)cc1)C2,-5.82,-6.36
NC(=O)c1nnn(-c2ccc(Br)cc2)n1,3.66,-41.8
Cc1nocc1C(=O)N1CCc2c(CN(C)C(C)C)n[nH]c2C1,0.866,3.98
Cc1cccc(CN2CC3(CCNCC3)OCC2=O)n1,5.56,5.99
